{"source": "ChEMBL document CHEMBL3988442", "about": "“University of Dundee, Small-Polar-MMV Screening Library” (2021)", "note": "Hit rate of the full screen: of about 69,000 compounds, about 950 (1.4%) showed an effect of 50% or more. This excerpt belongs to a sample that is enriched for strong results.", "data": [{"tested_on": "Mycobacterium tuberculosis", "test": "Cornell M. t heat shock assay; also: in the data most compounds retested in dose-response had high values", "format": "functional, organism-based", "design": "dose or concentration left out as unconfirmed", "units": {"Percent Effect": "%"}, "values": [{"compound": "O=C(O)C(F)(F)F.O=C1CC(c2ccccc2)C2(CCN(Cc3nccs3)CC2)N1", "note": "(stereo not given)", "Percent Effect": -1.259}, {"compound": "CCn1ccnc1CN1CCN(c2cc(C)nc(C3CCCN3)c2)CC1.Cl", "note": "(stereo not given)", "Percent Effect": -8.62}, {"compound": "CC(C)=CCS(=O)(=O)Cc1nc(C(C)C)no1", "Percent Effect": 58.075}, {"compound": "COCCN1C[C@@H]2[C@@H](OC)CCN(Cc3cccs3)[C@@H]2C1.O=C(O)C(F)(F)F.O=C(O)C(F)(F)F", "Percent Effect": -45.94}, {"compound": "Cc1cc(N2CCOCC2)ccc1NC(C)c1nc(C(C)C)no1", "note": "(stereo not given)", "Percent Effect": 45.07}, {"compound": "COCCN(C/C=C/c1ccccc1)Cc1nccs1", "Percent Effect": 1.581}, {"compound": "CN1CCN(C2COC3(CCN(Cc4ccc(F)cc4)CC3)C2)CC1.O=C(O)C(F)(F)F.O=C(O)C(F)(F)F.O=C(O)C(F)(F)F", "note": "(stereo not given)", "Percent Effect": -9.014}, {"compound": "COc1cccc([C@H]2CN(C(=O)c3cc(C)on3)C[C@@H]2N)c1", "Percent Effect": -0.4367}, {"compound": "CNc1cncc(C2CCCN2Cc2cccc(C)n2)n1", "note": "(stereo not given)", "Percent Effect": 0.9246}, {"compound": "O=C(c1ccon1)N1CCc2ncnc(NCc3cccnc3)c2CC1", "Percent Effect": 1.572}, {"compound": "Cc1nc(Nc2ncc(C)s2)cc(C2CCCN2)n1.Cl", "note": "(stereo not given)", "Percent Effect": 6.055}, {"compound": "O=C(NCCCN1CCOCC1)c1ccc(-n2ccc3ccccc32)s1", "Percent Effect": 14.99}, {"compound": "Nc1cc(N2CCCC(COc3ccc(F)cc3)C2)ncn1", "note": "(stereo not given)", "Percent Effect": -15.24}, {"compound": "CN(C)C(=O)CCCNc1ncc2c(n1)CCN2c1ccccc1", "Percent Effect": 14.48}, {"compound": "COCC(=O)N1CC[C@H]2C[C@H](C)O[C@@H]2C1", "Percent Effect": 3.806}, {"compound": "CNC(=O)CN1CCOCC2(CN(CCC(F)(F)F)CCO2)C1.O=C(O)C(F)(F)F.O=C(O)C(F)(F)F", "note": "(stereo not given)", "Percent Effect": -25.1}, {"compound": "CCc1cc(NCCc2cccnc2)n2nc(C)c(C)c2n1", "Percent Effect": 66.22}, {"compound": "Cn1cc(C(=O)N2CC[C@@H]3[C@@H]2CCN3Cc2cccnc2)cn1.O=C(O)C(F)(F)F.O=C(O)C(F)(F)F", "Percent Effect": -1.797}, {"compound": "CC(C)c1n[nH]c(C(=O)Nc2cc[nH]n2)c1Br", "Percent Effect": 4.113}, {"compound": "CCc1[nH]c2c(CNc3nccc(N)n3)cc(C)cc2c1C", "Percent Effect": 83.04}, {"compound": "NC(=O)CC1CC2(CCNCC2)c2cc(F)ccc21.O=C(O)C(F)(F)F", "note": "(stereo not given)", "Percent Effect": 15.23}, {"compound": "Br.Cc1cc(C)nc(NCCC(=O)NCCn2ccnc2C)n1", "Percent Effect": -9.93}, {"compound": "CN(C)CC1CSCCCN1C(=O)c1ccsc1", "note": "(stereo not given)", "Percent Effect": -29.65}, {"compound": "CCN(Cc1cccc(Cl)c1)Cc1ncc(C(C)(C)C)o1", "Percent Effect": -28.51}, {"compound": "N#Cc1ccc(NC2CCN(c3ncccn3)CC2)cc1C(F)(F)F", "Percent Effect": 101.3}, {"compound": "CC(=O)N1CCO[C@@H]2CN(S(=O)(=O)c3cccnc3)C[C@@H]2C1.O=C(O)C(F)(F)F", "Percent Effect": 22.17}, {"compound": "CCOCc1ccc(CNc2cncc(-n3cccn3)n2)cc1", "Percent Effect": -0.9926}, {"compound": "Cc1ccc(N2CCC3(CCN(C(=O)c4ccoc4)CC3)CC2)nn1.O=C(O)C(F)(F)F", "Percent Effect": -13.67}, {"compound": "COc1ccc(F)c(CN2CCC(c3cc(O)nc(C)n3)C2)c1.O=C(O)CC(O)(CC(=O)O)C(=O)O", "note": "(stereo not given)", "Percent Effect": -13.93}, {"compound": "CC(C)C[C@H](N)c1nnc(SCC(N)=O)o1.Cl", "Percent Effect": -14.25}, {"compound": "COc1ccc2[nH]cc(C(=O)CNc3nc(C)cs3)c2c1.I", "Percent Effect": 4.496}, {"compound": "COc1ccc(CNc2c(C)nn(C(C)C)c2C)cc1OC.Cl", "Percent Effect": 12.96}, {"compound": "CC(C(N)=O)N(C)CCCc1cc(-c2ccc(F)cc2)n(C)n1", "note": "(stereo not given)", "Percent Effect": 22.06}, {"compound": "Cl.O=C(C1CCCC1)N1C[C@@H](c2ccsc2)[C@@H]2CN(C3CCCC3)CC[C@@H]21", "Percent Effect": 3.962}, {"compound": "CCc1ccc(CN(C)Cc2nc(COc3ccccc3)no2)nc1", "Percent Effect": 62.03}, {"compound": "C[C@@H]1CN(Cc2cc(C3CCCCC3)no2)CC[C@@]1(O)C1CC1", "Percent Effect": -30.44}, {"compound": "Cc1ccc(-c2cn[nH]c2C2CCCN(c3nccc(N)n3)C2)cc1", "note": "(stereo not given)", "Percent Effect": 65.07}, {"compound": "Cc1nc(CN2C(=O)C[C@@H]3[C@@H]2CCN3CC2CCOCC2)cs1.O=C(O)C(F)(F)F", "Percent Effect": -14.82}, {"compound": "Cc1nc(CN2C[C@@H]3COC[C@]3(COCC(=O)N(C)C)C2)cs1.O=C(O)C(F)(F)F", "Percent Effect": -21.91}, {"compound": "O=C(O)C(F)(F)F.O=C1COC2(CCN(C(=O)c3ccco3)CC2)CN1Cc1cccnc1", "Percent Effect": -2.228}, {"compound": "CS(=O)(=O)N[C@H]1CCO[C@]2(CCN(C(=O)c3ccccn3)C2)C1.O=C(O)C(F)(F)F", "Percent Effect": 72.36}, {"compound": "Cc1cnn(C2CN(Cc3noc(C)n3)C2)c1", "Percent Effect": 1.101}, {"compound": "Cc1cnc(NC(=O)c2csc(NC3CCCC3)n2)s1", "Percent Effect": 106.1}, {"compound": "c1ccc(CO[C@H]2C[C@@H]3CN(Cc4cccnc4)C[C@@H]3C2)cc1", "Percent Effect": -10.82}, {"compound": "COc1cccc(-c2nc(CNCCn3cccn3)cs2)c1", "Percent Effect": 90.69}, {"compound": "Cc1noc(NC(=O)c2ccc(Br)cc2)n1", "Percent Effect": 103.7}, {"compound": "CN(C)CC(=O)N1CCC2(CC1)CN(c1ccsc1)C(=O)CO2.O=C(O)C(F)(F)F", "Percent Effect": -14.58}, {"compound": "Cn1ncc2c1NC(=O)CC2c1ccc(Cl)cc1Cl", "note": "(stereo not given)", "Percent Effect": 51.94}, {"compound": "O=C(NCC1CC1)C1CN(c2ncccn2)Cc2ccnn2C1.O=C(O)C(F)(F)F.O=C(O)C(F)(F)F", "note": "(stereo not given)", "Percent Effect": 12.91}, {"compound": "Cc1ccc(CN2C[C@@H](OCc3ccccn3)[C@H]3COC[C@H]32)o1.O=C(O)C(F)(F)F.O=C(O)C(F)(F)F", "Percent Effect": 4.099}, {"compound": "Cc1cnn(CC2CCCN2Cc2nc3ccccc3n2C)c1", "note": "(stereo not given)", "Percent Effect": 101.1}, {"compound": "Cc1nc(N2CCCC2)nc2c1CCN(Cc1ccco1)CC2.O=C(O)C(F)(F)F", "Percent Effect": 66.31}, {"compound": "O[C@@H]1CN(Cc2cccnc2)C[C@H]1Oc1ccccc1", "Percent Effect": -6.962}, {"compound": "CCSCCNc1nc2c(s1)c(C)nn2C", "Percent Effect": 6.366}, {"compound": "Cn1cc(-c2csc(N3CCSCC3)n2)cn1", "Percent Effect": 7.511}, {"compound": "Clc1ccccc1CCN1CCN(c2ccc3nncn3n2)CC1", "Percent Effect": 33.42}, {"compound": "Cn1cc(C2COC3(CCN(C(=O)Cc4ccccc4)CC3)C2)cn1", "note": "(stereo not given)", "Percent Effect": 32.13}, {"compound": "CN1C(=O)C(c2ccccc2)CC12CCN(CCO)CC2.O=C(O)C(F)(F)F", "note": "(stereo not given)", "Percent Effect": -21.97}, {"compound": "Cn1ccnc1CN1CCC2(CC1)CCN(c1ccccc1)C2=O.O=C(O)C(F)(F)F", "Percent Effect": 8.178}, {"compound": "Cc1noc(C)c1CN1CCO[C@H]2CN(Cc3ccc(F)cc3)C[C@H]21.O=C(O)C(F)(F)F.O=C(O)C(F)(F)F", "Percent Effect": -6.13}]}]}
